PubChem BioAssay (Tox21)
Records with an inconclusive call do not appear. Active and inactive are the calls of the source. Unless noted, calls come from the whole dose curve.

Key:
[1] = Nuclear factor erythroid 2-related factor 2/antioxidant responsive element (Nrf2/ARE) small molecule agonists: qHTS cell viability counter screen in human keratinocytes (AID 1919968; active = well fitted curve in the direction sought with a large enough effect in the repeat runs; an effect the other way counts as inactive or inconclusive; note: nearly all actives have a fitted effect of over 55% in size; note: potency is the fitted concentration of half-maximal effect)
How it was run: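 Parallel cytotoxicity read: KeratinoSens HaCaT cells, compound treatment 23 h, viability by CellTiter-Fluor fluorescence 1 h post-reagent.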

[2] = Nuclear factor erythroid 2-related factor 2/antioxidant responsive element (Nrf2/ARE) small molecule agonists: luciferase reporter gene qHTS assay in human keratinocytes (AID 1919969); note: nearly all actives have a fitted effect of over 35% in size; note: potency is the fitted concentration of half-maximal effect
[3] = molecular target: Gonadotropin-releasing hormone receptor (Homo sapiens) (UniProt P30968); experiment: Human gonadotropin-releasing hormone receptor (GnRHR) small molecule agonists, calcium flux assay in GnRHR-HEK293 cells (AID 1920063); note: nearly all actives have a fitted effect of over 35% in size; note: potency is the fitted concentration of half-maximal effect
How it was run: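 Calcium flux, agonist mode, human GnRHR stably integrated in HEK293; dye 1 h at 37 C before compound; Ex/Em=480/540 kinetic read, 3 min; 15 concentrations, triplicate.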

[4] = molecular target: KiSS-1 receptor (Homo sapiens) (UniProt Q969F8); experiment: Human kisspeptin (KISS1R) small molecule agonists, calcium flux assay in KISS1R-HEK293 cells (AID 1920064; active = well fitted curve in the direction sought with a large enough effect in the repeat runs; an effect the other way counts as inactive or inconclusive)
How it was run: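 Triplicate 15-concentration series were applied to dye-loaded human KISS1R HEK293 cells, and agonist-evoked calcium fluorescence was captured for 3 min.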

[5] = G protein-coupled receptor (GPCR) small molecule agonists, calcium flux assay: HEK293 wild type cell line counter screen (AID 1920065)
How it was run: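 Non-specific calcium responders were flagged by adding DMSO-dissolved compounds to dye-loaded cells and reading 480/540 nm fluorescence each second for 3 min; ATP served as positive control.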

[6] = p53 small molecule agonists, cell-based qHTS assay with human liver microsomes (AID 1963577)
How it was run: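 Cells carrying a p53-responsive bla reporter were rested 5 h (37 C, 5% CO2) before compound transfer. Human liver microsomes plus NADPH, 0.5 mg/mL final apiece, supplied metabolism during the 16 h 37 C exposure.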

[7] = p53 small molecule agonists, cell-based qHTS assay with rat liver microsomes (AID 1963578)
How it was run: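 Fluorescence from a beta-lactamase reporter under a p53 response element was measured after cells had been incubated 16 h at 37 C with test compound and rat liver microsomes plus NADPH (0.5 mg/mL final each).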

[8] = p53 small molecule agonists, cell-based qHTS assay with human liver microsomes: qHTS cell viability counter screen (AID 1963579); note: nearly all actives have a fitted effect of over 45% in size; note: potency is the fitted concentration of half-maximal effect
How it was run: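 Seed p53RE-bla cells at 4,000 per well; incubate 5 h at 37 C; add compound, human liver microsomes and NADPH; incubate 16 h at 37 C; add CellTiter-Glo; after 30 min at room temperature, read luminescence.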

[9] = p53 small molecule agonists, cell-based qHTS assay with rat liver microsomes: qHTS cell viability counter screen (AID 1963580); note: nearly all actives have a fitted effect of over 45% in size
How it was run: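 After the beta-lactamase ratio was read, CellTiter-Glo was added to the same wells and luminescence measured at 30 min; cells had been treated 16 h at 37 C with compounds, rat liver microsomes and NADPH (0.5 mg/mL final each).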

[10] = p53 small molecule agonists, cell-based qHTS assay: qHTS cell viability counter screen (AID 1963581); note: nearly all actives have a fitted effect of over 45% in size; note: potency is the fitted concentration of half-maximal effect
How it was run: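 Multiplexed with the reporter read, a CellTiter-Glo step (30 min, room temperature) gauges ATP-based viability of HCT-116 p53RE-bla cells after 16 h compound incubation at 37 C.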

[11] = p53 small molecule agonists, cell-based qHTS assay (AID 1963582; active = well fitted activation curve with a large enough effect in the signal ratio in the repeat runs, not every such curve was filed as active; the % refers to the signal ratio)
How it was run: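 Beta-lactamase reporter cells (p53RE-bla) treated with compounds for 16 h at 37 C; FRET substrate, 2 h, room temperature; fluorescence intensity.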

[12] = molecular target: 5-hydroxytryptamine receptor 2A (Homo sapiens) (UniProt P28223); experiment: 5-hydroxytryptamine receptor 2A (HTR2A) small molecule agonists, cell-based qHTS assay (AID 1963587); note: nearly all actives have a fitted effect of over 30% in size
How it was run: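 CHO cells stably expressing human HTR2A, plated 18 h, loaded with calcium dye 1 h at 37 C. Agonist mode: compounds added and intracellular calcium fluorescence recorded kinetically for 2 min at 1 sec intervals.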

[13] = molecular target: Muscarinic acetylcholine receptor M1 (Homo sapiens) (UniProt P11229); experiment: Cholinergic receptor muscarinic 1 (CHRM1) small molecule antagonists, cell-based qHTS assay (AID 1963588); note: nearly all actives have a fitted effect of over 40% in size; note: potency is the fitted concentration of half-maximal effect
How it was run: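 Compounds were tested at 15 concentrations in three independent runs. Dye-loaded CHRM1-CHO cells were exposed 5 min at room temperature before stimulation by acetylcholine added at 50nM. Intracellular calcium was read kinetically on FDSS for 3 min.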

[14] = molecular target: Muscarinic acetylcholine receptor M1 (Homo sapiens) (UniProt P11229); experiment: Cholinergic receptor muscarinic 1 (CHRM1) small molecule agonists, cell-based qHTS assay (AID 1963589); note: nearly all actives have a fitted effect of over 35% in size
How it was run: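 qHTS, 15-point titration, 3 independent runs: compounds pin-transferred onto dye-loaded CHRM1-CHO cells (human M1), calcium fluorescence followed every second to detect agonism.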

[15] = cAMP Responsive Elements (CRE) small molecule antagonists, cell-based qHTS assay (AID 1963591; active = well fitted inhibition curve with a large enough effect in the signal ratio in the repeat runs, not every such curve was filed as active; the % refers to the signal ratio)
How it was run: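 Fluorescence intensity from cleaved LiveBLAzer B/G substrate (2 h, room temperature) quantified CRE-bla activity in HEK 293T cells exposed 3 h to compound with 0.25 uM final NKH477.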

[16] = molecular target: D(2) dopamine receptor (Homo sapiens) (UniProt P14416); experiment: Dopamine D2 receptor (DRD2) small molecule agonists, cell-based qHTS assay (AID 1963594); note: nearly all actives have a fitted effect of over 35% in size
How it was run: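 HEK293 cells stably expressing human DRD2, pre-treated with PDE inhibitor Ro20-1724 (0.1 mM final) and compound 10 min at room temperature, then stimulated with NKH477 (200nM […]) for 30 min. cAMP read by HTRF (665/620 nm).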

[17] = molecular target: D(2) dopamine receptor (Homo sapiens) (UniProt P14416); experiment: Dopamine D2 receptor (DRD2) small molecule antagonists, cell-based qHTS assay (AID 1963595; active = well fitted inhibition curve with a large enough effect in the signal ratio in the repeat runs, with a control signal flat; the % refers to the signal ratio)
How it was run: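 DRD2-HEK293; 0.1 mM Ro20-1724; cpd 10 min RT; NKH477 200 nM + quinpirole 12 nM, 30 min RT; HTRF cAMP (cAMP-d2/anti-cAMP cryptate), 665/620 nm ratio after 1 h.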

[18] = molecular target: Beta-2 adrenergic receptor (Homo sapiens) (UniProt P07550); experiment: Adrenergic beta2 receptor (ADRB2) small molecule antagonists, cell-based qHTS assay (AID 1963592); note: series mostly up to about 92 µM; nearly all actives have a fitted effect of over 50% in size
How it was run: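 Assay format: CHO-ADRB2 cells, 18-20hr seeding at 37C/5% CO2, then compound plus 1nM isoproterenol agonist mix for 0.5hr RT. Homogeneous time-resolved fluorescence cAMP detection after 1hr, expressed as 665/615 nm ratio.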

[19] = molecular target: Beta-2 adrenergic receptor (Homo sapiens) (UniProt P07550); experiment: Adrenergic beta2 receptor (ADRB2) small molecule agonists, cell-based qHTS assay (AID 1963593);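 note: CHO cells stably overexpressing human ADRB2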
How it was run: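 CHO cells stably over-expressing ADRB2 were plated overnight at 37C, then dosed with compounds plus a stimulation mix containing 100uM IBMX and 25uM Ro-20-1724 for 0.5hr at room temperature. cAMP was measured by HTRF competition, 1hr.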

[20] = cAMP Responsive Elements (CRE) small molecule agonists, cell-based qHTS assay (AID 1963590)
How it was run: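 Quantitative HTS for CRE agonists: HEK 293T CRE-bla cells, overnight plating, 3 h compound incubation at 37 C/5% CO2, then 2 h room-temperature LiveBLAzer B/G FRET substrate loading.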

Measured: Potency

Sequence of D(2) dopamine receptor (Homo sapiens) (P14416 whole entry, looked up): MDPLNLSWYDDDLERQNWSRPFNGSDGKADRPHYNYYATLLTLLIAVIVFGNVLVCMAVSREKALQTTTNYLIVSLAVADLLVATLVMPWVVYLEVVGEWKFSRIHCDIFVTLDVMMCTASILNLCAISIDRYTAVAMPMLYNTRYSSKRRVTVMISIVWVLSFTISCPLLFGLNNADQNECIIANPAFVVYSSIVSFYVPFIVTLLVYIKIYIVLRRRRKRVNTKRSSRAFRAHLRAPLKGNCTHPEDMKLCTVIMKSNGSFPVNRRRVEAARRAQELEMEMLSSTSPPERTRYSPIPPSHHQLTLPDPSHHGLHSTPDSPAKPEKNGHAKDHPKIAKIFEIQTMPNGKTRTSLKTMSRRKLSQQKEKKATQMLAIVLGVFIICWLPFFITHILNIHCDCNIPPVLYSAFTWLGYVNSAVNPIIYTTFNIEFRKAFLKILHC
Sequence of 5-hydroxytryptamine receptor 2A (Homo sapiens) (P28223 whole entry, looked up): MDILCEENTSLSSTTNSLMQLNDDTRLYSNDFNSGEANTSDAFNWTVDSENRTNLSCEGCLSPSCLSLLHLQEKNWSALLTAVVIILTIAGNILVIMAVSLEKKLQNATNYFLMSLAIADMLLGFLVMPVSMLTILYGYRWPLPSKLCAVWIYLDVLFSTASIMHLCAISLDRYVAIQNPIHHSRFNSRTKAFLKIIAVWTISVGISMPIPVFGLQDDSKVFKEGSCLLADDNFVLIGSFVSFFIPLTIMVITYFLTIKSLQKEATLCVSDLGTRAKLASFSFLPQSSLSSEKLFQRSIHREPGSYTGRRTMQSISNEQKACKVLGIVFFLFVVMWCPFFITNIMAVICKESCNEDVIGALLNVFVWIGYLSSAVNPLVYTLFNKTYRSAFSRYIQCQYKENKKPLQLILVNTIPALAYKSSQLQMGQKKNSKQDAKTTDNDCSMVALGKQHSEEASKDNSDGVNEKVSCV
Sequence of Muscarinic acetylcholine receptor M1 (Homo sapiens) (P11229 whole entry, looked up): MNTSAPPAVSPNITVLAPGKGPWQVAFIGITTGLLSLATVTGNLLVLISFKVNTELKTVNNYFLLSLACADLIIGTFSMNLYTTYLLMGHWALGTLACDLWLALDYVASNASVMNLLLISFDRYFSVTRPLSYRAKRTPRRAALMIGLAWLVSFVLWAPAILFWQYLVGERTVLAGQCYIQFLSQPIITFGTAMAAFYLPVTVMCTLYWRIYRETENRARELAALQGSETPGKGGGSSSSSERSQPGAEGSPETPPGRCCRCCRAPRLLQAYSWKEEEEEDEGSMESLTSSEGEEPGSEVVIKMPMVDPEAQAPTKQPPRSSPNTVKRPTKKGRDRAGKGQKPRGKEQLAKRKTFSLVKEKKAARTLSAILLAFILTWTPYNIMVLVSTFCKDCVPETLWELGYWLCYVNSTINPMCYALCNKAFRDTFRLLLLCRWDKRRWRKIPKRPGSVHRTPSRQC
Sequence of Beta-2 adrenergic receptor (Homo sapiens) (P07550 whole entry, looked up): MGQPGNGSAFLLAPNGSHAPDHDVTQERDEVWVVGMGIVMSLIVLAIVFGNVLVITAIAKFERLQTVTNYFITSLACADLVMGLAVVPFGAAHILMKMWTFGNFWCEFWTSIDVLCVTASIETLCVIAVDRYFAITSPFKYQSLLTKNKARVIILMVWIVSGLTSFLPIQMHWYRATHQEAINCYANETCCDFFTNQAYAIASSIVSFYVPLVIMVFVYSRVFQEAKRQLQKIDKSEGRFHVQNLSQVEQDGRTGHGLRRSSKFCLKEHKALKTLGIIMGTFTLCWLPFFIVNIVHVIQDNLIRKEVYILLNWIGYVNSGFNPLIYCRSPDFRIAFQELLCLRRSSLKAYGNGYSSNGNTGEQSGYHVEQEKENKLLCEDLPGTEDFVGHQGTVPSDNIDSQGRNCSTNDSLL
Sequence of KiSS-1 receptor (Homo sapiens) (Q969F8 whole entry, looked up): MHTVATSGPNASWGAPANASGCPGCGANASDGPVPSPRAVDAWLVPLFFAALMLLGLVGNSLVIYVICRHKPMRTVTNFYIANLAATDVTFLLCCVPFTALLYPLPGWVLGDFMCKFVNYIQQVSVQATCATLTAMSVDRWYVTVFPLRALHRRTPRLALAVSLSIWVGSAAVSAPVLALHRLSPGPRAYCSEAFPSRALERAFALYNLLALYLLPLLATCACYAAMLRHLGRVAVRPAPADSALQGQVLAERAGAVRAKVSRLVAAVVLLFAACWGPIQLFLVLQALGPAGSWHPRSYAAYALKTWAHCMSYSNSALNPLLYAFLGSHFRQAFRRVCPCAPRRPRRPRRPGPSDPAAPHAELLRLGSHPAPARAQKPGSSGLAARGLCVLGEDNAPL
Sequence of Gonadotropin-releasing hormone receptor (Homo sapiens) (P30968 whole entry, looked up): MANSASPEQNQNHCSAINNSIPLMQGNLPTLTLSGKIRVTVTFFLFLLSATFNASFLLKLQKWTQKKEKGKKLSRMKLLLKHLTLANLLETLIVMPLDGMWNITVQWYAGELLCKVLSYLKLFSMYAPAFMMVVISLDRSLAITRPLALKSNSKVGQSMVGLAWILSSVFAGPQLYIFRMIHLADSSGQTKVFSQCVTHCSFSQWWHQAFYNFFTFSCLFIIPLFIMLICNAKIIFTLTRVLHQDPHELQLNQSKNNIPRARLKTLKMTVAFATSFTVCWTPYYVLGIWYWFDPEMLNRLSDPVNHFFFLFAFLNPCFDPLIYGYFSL

CC(C)(C)NCCNC(C)(C)C
not listed: [18] | [19] | [20]
inactive: all other assays above

O=[N+]([O-])c1cc(Cl)c(Cl)c(Cl)c1Cl
active: [2] 48.4 µM
not listed: [19] | [20]
inactive: all other assays above

CCCCCCCC(=O)Oc1c(Br)cc(C#N)cc1Br
not listed: [15] | [20]
inactive: all other assays above

NS(=O)(=O)c1cc2c(cc1Cl)CN(C1CCCCC1)C2=O
not listed: [15] | [20]
inactive: all other assays above

CC(C)(O)CCCC1=CCC(C=O)CC1 (stereo unspecified)
not listed: [13] | [17] | [19]
inactive: all other assays above

Nc1ccc(C(=O)Oc2ccccc2)c(O)c1
not listed: [13] | [15] | [18] | [19]
inactive: all other assays above

CC(=O)OCC[N+](C)(C)C
active: [3] 6.01 µM
not listed: [13] | [14] | [18] | [19]
inactive: all other assays above

COc1ccc(CN2CCN(C(c3ccc(F)cc3)c3ccc(F)cc3)CC2)c(OC)c1OC
active: [1] 21.1 µM | [10] 15.8 µM | [13] 2.59 µM
not listed: [15] | [17] | [20]
inactive: all other assays above

CCCCN1CCCC1C(=O)Nc1c(C)cc(C)cc1C (stereo unspecified)
not listed: [15] | [19] | [20]
inactive: all other assays above

COc1ccc(C(C)=O)cc1
not listed: [13]
inactive: all other assays above

COc1ccc(C(=O)Nc2ccccc2)cc1[N+](=O)[O-]
not listed: [15] | [19] | [20]
inactive: all other assays above

Nc1ccccc1O
active: [2] 47.9 µM | [8] 28.5 µM | [10] 32 µM
not listed: [15] | [16] | [18] | [19] | [20]
inactive: all other assays above

CCOC(=O)CC(=O)c1cc(F)c(Cl)nc1Cl
not listed: [13] | [15]
inactive: all other assays above

COc1ccc(OC)c(N=Nc2c(O)ccc3ccccc23)c1
active: [1] 27.3 µM | [2] 27.3 µM
not listed: [12] | [14] | [17] | [18]
inactive: all other assays above

NC(=O)N1c2ccccc2CC(=O)c2ccccc21
not listed: [12] | [13] | [14] | [16] | [19]
inactive: all other assays above

CCCc1nn(C)c2c(=O)[nH]c(-c3cc(S(=O)(=O)N4CCN(C)CC4)ccc3OCC)nc12
not listed: [12] | [13] | [14]
inactive: all other assays above
